The results in this text go back to PubChem BioAssay AID1347426 (Functional Genomics Laboratory (NCATS/FGL), 2020).

Among all 31,000 sequences or so, about 1,400 (4.5%) were called active. This excerpt belongs to a sample that is enriched for actives. Values without a mark were called inactive.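 How the source made its calls: active means median seed-adjusted z-score above 1 or below -1; inactive means the rest.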

This assay can be described thus: Novel Modifiers of Survival Motor Neuron (SMN) Protein: Gene Identification via Genome-wide siRNA Screen.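 Further: luminescence tracks full-length SMN protein made from the SMN2 reporter.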 The conditions noted are these: HEK293T SMN2-luciferase reporter, siRNA knockdown, 72 h; actives lie on both sides. The gist of the method:
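siRNA screen, 10418 genes ×3 siRNAs; 1 pmol/well, lipid reverse transfection into HEK293T SMN2-luc reporter line. 72 h, 37 °C, 5% CO2; ONE-Glo readout. Data: neg-ctrl normalized, log10, MAD; hit = MAD >1.0 or < -1.0.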
(Reporter assays use an easily measured gene product as a stand-in for the process of interest.)
For CGCCCAUUCUUCAAUGUCATT against SIAH1, the median seed-adjusted z-score is 1.5 (active).

For the sequence CAGUACAGGUUGAGUCAAATT against LRRFIP1, the median seed-adjusted z-score is -0.181.

For the sequence CCCAAUUCAGAUUACUACATT against POLN, the median seed-adjusted z-score was -0.129.

For the sequence GAAUUGACUUCUUGUCUAATT against RAB41, the median seed-adjusted z-score is -0.534.

For GGAACCCUUUGAUCAAUUUTT against ADAMTS7, the median seed-adjusted z-score was 0.146.

In the case of GCUCGUAAGUUGGUGAUCATT against TPM3, the median seed-adjusted z-score is 0.111.

As to AGCACAAGGUGGAACCGGUTT against CYGB, the median seed-adjusted z-score is -0.34.

For the sequence CGAUCAACUCCUUAAAGGATT against FLRT2, the median seed-adjusted z-score is -0.00573.

As for GGAGAGCAAUACAUCAUCATT against GLRX2, the median seed-adjusted z-score is -0.244.

As for CUACGUCUCGGGUCCAGAUTT against HOXA11, the median seed-adjusted z-score was -0.222.

With CGACCCUUGAAGUUCAAUATT against EFTUD2, the median seed-adjusted z-score was -1.25 (active).

Take UGUUGACACUUUUAUCCAATT against ANAPC11: the median seed-adjusted z-score is -0.581.

Regarding UCAAUACUGUGGGUUCUUATT against FBLN2, the median seed-adjusted z-score was 0.176.

CAACUGAUGAGUAUCUAGATT against MRCL3: the median seed-adjusted z-score is -0.00909.

On to GAACCAGAUGAGACAUUCATT against SPSB1, for which the median seed-adjusted z-score was -0.378.

Regarding CAUAGAAGCGGAUACUUAUTT against GALM, the median seed-adjusted z-score was -0.111.

In the case of GCAUAGAAGGCUUCACGAATT against PLCH1, the median seed-adjusted z-score is -0.00634.

Take GCAACGAGUUCAACCUGGATT against RAB11B: the median seed-adjusted z-score was -0.857.

Consider ACUGGACAGUGGUAUCAGATT against UBASH3A, for which the median seed-adjusted z-score was -1.1 (active).

With GGAUGAAAAAUACCGGUGUTT against UGT8, the median seed-adjusted z-score was 0.

On to CAGCUUAAUUUUUACGCAATT against IPMK, for which the median seed-adjusted z-score was -0.00138.

In the case of CAUCUUUGCUAGUAAUCUATT against UBA7, the median seed-adjusted z-score is 2.41 (active).

With GCAAGGACCCAACAACCAATT against TTC9, the median seed-adjusted z-score is -0.173.

As for GCCUUAAGGAUGAAGAUAATT against FOXR2, the median seed-adjusted z-score is 0.593.

As for GGACUUAAGCGACAACGCATT against RANGAP1, the median seed-adjusted z-score is -0.0379.

As for GGAAGCUCCUUGUCAAGAUTT against MECP2, the median seed-adjusted z-score is -0.332.

For GCAGAUCCCUUGUUUUCCUTT against APLN, the median seed-adjusted z-score is 0.0181.

For GCACCCACGUCAUCCCUAATT against GRIN1, the median seed-adjusted z-score was -0.137.

With CCCAGACAAAUUACCUAUATT against CAD, the median seed-adjusted z-score was 2.37 (active).

Consider CCGGUAUUAGAAUCAAAGATT against POLS, for which the median seed-adjusted z-score is -0.334.

Consider GAACAGAUCCGGAAGAAGATT against NR1H2, for which the median seed-adjusted z-score is 0.069.

On to GAUGCAUUCGAUGACCUGATT against PTGES2, for which the median seed-adjusted z-score was -0.02.

For the sequence GGAAUGAUACCAUACCGAATT against NUP93, the median seed-adjusted z-score is 1.01 (active).

GCAUGGGUUUUAUUAUAUATT against CCL11: the median seed-adjusted z-score was -0.221.

GACCCGCUUUCUACCGUUATT against ENTPD4: the median seed-adjusted z-score is 0.324.

GCGUGUUCGUGCACGUCUATT against MOBKL2A: the median seed-adjusted z-score was 0.268.

As to ACUUGGAUCAUUUCCCUGATT against SLC13A5, the median seed-adjusted z-score was 0.

Take GAACUUCACAAGUUCCUCATT against RAB31: the median seed-adjusted z-score was 0.41.

As to UGCCUUAUCUGGAAGCAAATT against ERMAP, the median seed-adjusted z-score is -0.276.

In the case of GCAUGGAGCAGAUCGUGUUTT against ITPR3, the median seed-adjusted z-score was -1.28 (active).

For the sequence GGACUUACUAAAAGCUAAATT against CRKRS, the median seed-adjusted z-score was -1.16 (active).

For the sequence GGAAACUCGUCGUUCAAUATT against IL13RA1, the median seed-adjusted z-score was 0.269.

Take GUUUUUGUCCUAGCCCAUATT against OTUD7A: the median seed-adjusted z-score is -0.53.

Take CCAACGAACAUGUACAACATT against CACNA2D3: the median seed-adjusted z-score is 0.198.

Turning to GAACUUCAUAGUACAGCGATT against CTNNAL1, the median seed-adjusted z-score is 0.229.

CAAAUACCGUUAAGCUGGATT against HBA1: the median seed-adjusted z-score was -1.03 (active).

For GUGUAGCACUGACCAAGAATT against RCAN3, the median seed-adjusted z-score is 0.544.

Turning to CCUUAUCGAUAUUAUGAGATT against CPEB2, the median seed-adjusted z-score is -0.00928.

In the case of CAAGAUCUAUGAUAAGGAUTT against GUCA1B, the median seed-adjusted z-score was 0.

For GAAUUGCUGAUAAACCUAUTT against SMNDC1, the median seed-adjusted z-score was -1.54 (active).

Regarding GGAUGAGUACAGAUUUACATT against CLPX, the median seed-adjusted z-score is -0.0436.

As to GGCUAGUGAUCGACCGUAATT against FADS1, the median seed-adjusted z-score was -0.905.

Regarding GGUCGAAGCUGUGCAAGGATT against TPPP, the median seed-adjusted z-score is -0.16.

On to CUUGUCAAGUACGACCUUATT against NINJ1, for which the median seed-adjusted z-score is -0.061.

Consider GGAUUCCAAUCUUAGCUUUTT against RLN1, for which the median seed-adjusted z-score was 0.0637.

For CGUUUCAGUCGUUUCAAAATT against POLR2D, the median seed-adjusted z-score was -3.79 (active).

Take UGGACAUUCUUGCACCCAATT against CHTF18: the median seed-adjusted z-score is 0.371.

With GGAAAUCUGAAGACGAUAATT against CCAR1, the median seed-adjusted z-score is -1.18 (active).

For the sequence GCUGGAAUCUAACAAUAGATT against ROCK2, the median seed-adjusted z-score is -0.149.

On to GCCUUCGAGUUCCUUGUUUTT against COX6B2, for which the median seed-adjusted z-score was -0.544.

Turning to CAGUCGAACCUUUCCCAGATT against MSRA, the median seed-adjusted z-score was -0.0316.

With GGAUUUAUCAGAACCUUUATT against SLC25A15, the median seed-adjusted z-score was -0.0116.

Take GGACAUCCUGUCAUAGAAATT against UTP3: the median seed-adjusted z-score is -1.08 (active).

Consider AGCUCACAAGGAUCCCAAUTT against THPO, for which the median seed-adjusted z-score was -0.0366.

GCGAAUGAGUGGUAGAGGATT against ARHGAP21: the median seed-adjusted z-score is 0.229.

CCCUGGCAGCUAGUAGGUUTT against BATF3: the median seed-adjusted z-score is 0.698.

Regarding GAAGAGCUCUUAGAGUGUATT against BCAT1, the median seed-adjusted z-score was -0.604.

Take CAACGGAAGUGCUACUACUTT against FCER2: the median seed-adjusted z-score is -1.75 (active).

As for AAAUGGAUGAGUUGCAAUUTT against PITX1, the median seed-adjusted z-score is 0.

As to GGUCCGGAAUGUGAACUUUTT against SERPINE2, the median seed-adjusted z-score was 0.0144.

As to GCAGAGAACUGGUUCCGAATT against ZNF512B, the median seed-adjusted z-score was 0.212.

Regarding CAAGAAUCUUAAGAUAGAATT against CD4, the median seed-adjusted z-score is -0.566.

As for GAACUGCACGUGUACAACATT against HCFC1, the median seed-adjusted z-score was 1.47 (active).

For the sequence GGUCGAAUGAUAAGGUGUATT against PTK2, the median seed-adjusted z-score is -0.0806.

For the sequence CGGAUUAUCUUCUAUCUAUTT against SLC6A14, the median seed-adjusted z-score was 0.

Take GAAUCUAUGAGAUGAACAATT against LDB2: the median seed-adjusted z-score was -0.0847.

For the sequence GAGAUUACAUAAACGGAGATT against PARP11, the median seed-adjusted z-score was 0.192.

With GGAACUUCCUGAGAACAUUTT against MAP3K8, the median seed-adjusted z-score was -0.533.

With AGAUGGAGUUUGAUCCUAATT against POLR2G, the median seed-adjusted z-score was -4.19 (active).

In the case of CCACUGACAAGGUCCACGATT against MRGPRD, the median seed-adjusted z-score was -0.484.

Consider CACUAGUUCUAUGACCAUUTT against IMPG1, for which the median seed-adjusted z-score was -0.252.

Regarding GACCAUACCCAGUACCGAUTT against MYH15, the median seed-adjusted z-score is -0.939.

Take UGAGAUUUCGGAAUCAGAATT against TSPAN31: the median seed-adjusted z-score is -1.13 (active).

Consider UGACUUUCCUCUCUACGGUTT against SLC10A3, for which the median seed-adjusted z-score was -0.25.

Regarding GAAGGAGUUUGCACAGAAATT against DHDH, the median seed-adjusted z-score is 0.522.

As for GACUCAUACGAGCGCAUUATT against SEMA4F, the median seed-adjusted z-score is 0.139.

GAACUGAUAUCUGAAGAGATT against MLPH: the median seed-adjusted z-score was -1.2 (active).

With GGAUUCACACGGGAAUUAATT against ZNF649, the median seed-adjusted z-score was 0.259.

Consider GGUUCAUGACAGACAAGAATT against SHMT1, for which the median seed-adjusted z-score is 0.179.

CAGCAUUCUUUAUCUCGUATT against FZD3: the median seed-adjusted z-score is -0.0208.

For the sequence GGGUCAAGAUCGAGGAUAATT against MYOM3, the median seed-adjusted z-score is -0.012.

Regarding CCACCAUCCUACAAGCCUUTT against CYP2S1, the median seed-adjusted z-score is -0.196.

As to GACCUUACCUCAGACUAGATT against EXOG, the median seed-adjusted z-score is 0.746.

For CUCUAAUGUUAAUCCGAGATT against MED14, the median seed-adjusted z-score was -3.22 (active).

On to CACCUGUACUUAUCCCGAATT against MEGF10, for which the median seed-adjusted z-score is 0.622.

GUGCGGUAGCUACUUGUUUTT against RRAD: the median seed-adjusted z-score is -0.267.

Consider CUCCAGAUAUAGACCUCAATT against TRIM22, for which the median seed-adjusted z-score is 0.363.

With GGAUCCUAUUGAGAGGCUATT against HS2ST1, the median seed-adjusted z-score is 0.421.

Turning to CAACCUUCCUCGGACUAAUTT against SLC26A2, the median seed-adjusted z-score is -1.25 (active).

As for GAAAUUGAUAAGCAAAGUATT against TRO, the median seed-adjusted z-score was 2.04 (active).

As for CCUUACGAAUCAUAAGAUATT against ZNF708, the median seed-adjusted z-score was 0.0562.

Turning to ACACCUCUCCGGACACCAATT against IRF3, the median seed-adjusted z-score was 0.0117.

Take GGAUGUUCGUCAUAUUGAATT against IRAK3: the median seed-adjusted z-score was 0.155.

Regarding GGAUCCCGCUGCACAAGUUTT against CTSD, the median seed-adjusted z-score is -0.282.

CAGACUGAAGGGUUCCGAATT against MLH3: the median seed-adjusted z-score is 0.228.

GCUUCUAAAUGUGAGACGATT against GCNT4: the median seed-adjusted z-score is -0.0629.

As to CCUCAACUAUCAGAACAAUTT against KLF10, the median seed-adjusted z-score was 0.616.

With CAAUGUUAGGAGUCAGUCATT against ACTL6A, the median seed-adjusted z-score is 1.11 (active).
